Screens from PubChem.
L3MBTL1 inh = inhibitors of human L3MBTL1; AlphaScreen L3MBTL1–H3K9me1 peptide binding; Potency, µM (top dose mostly 57.1 µM), without a hit: top-dose activity, negative = inhibition, most hits filed as inhibitors; 230,000 compounds, 0.66% hits; AID 485360; further: on the % scale 0 is the no-effect control and ±100 the full control effect; nearly all actives have a fitted effect of over 60% in size
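First, the protein-peptide complex forms for 30 min at room temperature (L3MBTL1 50 nM, biotinylated H3K9me1 peptide 75 nM). Next, compounds are pin-transferred and incubated 30 min. Finally, AlphaScreen beads are added and read after 30 min.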
JMJD2A Tudor = blocks the human JMJD2A Tudor domain; 390,000 compounds, 4.4% hits; AlphaScreen JMJD2A-Tudor / H3K4me3 peptide binding; Potency, µM (doses to about 114 µM), for inactives: top-dose activity change, negative = inhibition, hits mostly inhibitors; O75164; further: on the % scale 0 is the no-effect control and ±100 the full control effect; nearly all actives have a fitted effect of over 50% in size
BAZ2B block = inhibitors of human BAZ2B bromodomain. Potency, µM (titrated, usually from 114 µM), for inactives: top-dose activity change, negative = inhibition, hits mostly inhibitors. AID 504333. AlphaScreen BAZ2B-H3K14Ac peptide displacement. Q9UIF8. 360,000 compounds, 4.4% hits; further: on the % scale 0 is the no-effect control and ±100 the full control effect; nearly all actives have a fitted effect of over 60% in size
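Complex of BAZ2B and biotin-H3K14Ac (50 nM apiece) forms over 30 min at RT, then faces library compounds up to 110 uM for another 30 min; AlphaScreen beads added, 20 min dark incubation, luminescence read.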
HP1b binding inh = inhibitors of HP1-beta chromodomain binding to methylated histone tails; P83916; AlphaScreen HP1-beta / biotin-H3K9me3 peptide binding; Potency, µM (series often up to 114 µM), inactives show top-dose activity change, negative = inhibition, hits mostly inhibitors; 390,000 compounds, 0.56% hits; further: nearly all actives have a fitted effect of over 70% in size
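AlphaScreen: HP1-beta (50 nM) preformed 30 min with biotin-H3(1-18)K9me3 peptide (50 nM) in PBS pH 7.4, 0.01% Tween-20. Compound added for 30 min at RT, then streptavidin donor/nickel chelate acceptor beads (10 ug/mL) for 30 min.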
Sfp inh = blocks B. subtilis Sfp PPTase activity; 310,000 compounds, 3.5% hits; Potency, µM, for the others: largest response in the series, negative = inhibition, most hits filed as inhibitors; Biochemical Sfp PPTase activity, qHTS; AID 1490; Q9F4F7;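 further: the enzyme is Sfp with the accession as filed and its product quenches rhodamine fluorescence; 0% = enzyme reaction without inhibitor and -100% = no enzyme wells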
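Step 1, compound plus 15 nM Sfp-PPTase, 15 min, room temperature. Step 2, add rhodamine-CoA (5 uM) and BHQ-2-YbbR (12.5 uM). Step 3, read 525/598 nm fluorescence at 0 and 30 min.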
G9a inh = G9a (human) methyltransferase inhibition; Q96KQ7; G9a H3K9 monomethylation, AlphaScreen, 2 h; Potency, µM (titrated, usually from 102 µM), for the others: at the highest dose activity, negative = inhibition, most hits filed as inhibitors; 350,000 compounds, 8.8% hits; AID 504332; further: on the % scale 0 is the no-effect control and ±100 the full control effect; nearly all actives have a fitted effect of over 75% in size
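G9a (20 nM) was preincubated 15 min with compound, then reacted 2 h at room temperature with 500 nM biotin-H3K9 peptide and 20 µM SAM. Monomethyl-H3K9 detected by AlphaScreen using anti-H3K9me1 antibody.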
* = called active by the depositor; ? = inconclusive; · = no result shown; [ ] = remark or other dose. Shown are actives, neighbours in structure and some others; about 12% of the full set was active somewhere. The call rests on the fitted dose curve; in most records, active means well fitted curve in the direction sought with a large enough effect; inconclusive means small, poorly fitted or top-dose-only effect, or another doubt; inactive means no such curve, though single readings can be large; an effect the other way counts as inactive or inconclusive. Potency means the concentration at half of the fitted maximal effect.

SMILES | L3MBTL1 inh | JMJD2A Tudor | BAZ2B block | HP1b binding inh | Sfp inh | G9a inh
Cc1cc2nnc(SC3CCOC3=O)n2c2ccccc12 (stereo unspecified) | 0% | 10µM* | 6% | 15% | 13% | 10µM*
Cc1nc2cc(-c3cccc(F)c3)nn2c(C)c1CCC(=O)Nc1ccccc1C(N)=O | · | -15% | -4% | 14% | · | 0%[59 µM]
CCN(CC)CCN1C(=O)C(=O)/C(=C(/O)c2ccncc2)C1c1ccccc1 (stereo unspecified) | 2% | -18% | -9% | 12% | -2% | 50µM*
CC(/C=C1\SC(=S)N(CCC(=O)Nc2nc(C)cs2)C1=O)=C\c1ccccc1 | · | 40µM* | ? | -16% | -2% | ?
CC(=O)Nc1cccc(NC(=O)CSc2nnc(Cc3cccn3C)n2-c2ccc(C)cc2)c1 | -21% | -21% | ? | 10% | ? | 50µM*
CCOC(=O)N1CCN(C(=O)c2cnn3c(C)c(Cc4ccc(C)cc4)c(C)nc23)CC1 | 2% | -3% | -2% | 32% | 14% | -7%
CCCCNC(=O)CC1Nc2cc(C)c(C)cc2NC1=O (stereo unspecified) | · | -21% | -14% | 16% | · | -37%[59 µM]
NNc1nc(-c2ccccc2Cl)nc2ccccc12 | -2%[2.29 µM] | -36% | -14% | 23% | ? | 22%[0.501 µM]
COc1cc(Br)c(C(=O)c2nccc3cc(OC)c(OC)cc23)cc1OC | · | 45µM* | ? | 2% | 6% | -19%
CCn1c(=O)cc(SCC(=O)NCCc2cc(OC)ccc2OC)c2ccccc21 | · | -16% | -2% | 22% | · | 1%[59 µM]
COc1ccc(-n2c(=O)cnc3cnc(N4CCOCC4)nc32)cc1 | · | · | · | · | 12% | -7%[0.501 µM]
Cc1ccc(C)c(Nc2nc3c(S(=O)(=O)c4ccc(C(C)C)cc4)nnn3c3ccsc23)c1 | · | -15% | 79µM* | 18% | · | -31%[59 µM]
CCCN1C(=O)/C(=C/c2ccncc2)SC1=S | -25% | ? | 25µM* | ? | 56µM* | 45µM*
O=C(NCCc1nc2ccccc2[nH]1)/C(=C/c1ccco1)NC(=O)c1ccc(Br)cc1 | -2% | -26% | -21% | 1% | ? | 71µM*
Cc1ccccc1N/N=C/c1ccc(C#N)cc1 | -8% | -32% | ? | 12% | 12% | 10µM*
CCOC(=O)Cc1csc(NC(=O)Cc2ccc(Br)cc2)n1 | 1% | -12% | -11% | -4% | 1% | 56µM*
CCOCC(=O)Nc1cc(C(=O)Nc2cc(C)cc(C)c2)ccc1Cl | 3% | · | -1% | · | 15% | 10%
O=C1NC(=S)N/C1=C/c1cc([N+](=O)[O-])ccc1O | · | -19% | -31% | 28% | ? | 11µM*
CCOc1ccccc1NC(=O)c1c(NC(=O)Cc2ccc(OC)cc2)sc2c1CCC2 | · | -4% | 3% | 33% | · | 3%[59 µM]
c1ccc(Cc2nnc3sc(-c4cccs4)nn23)cc1 | 3% | -16% | 11% | -28% | 10% | 2.2µM*
O=C(Nc1sc2c(c1C(=O)NCc1ccco1)CCCC2)c1ccc2c(c1)OCO2 | ? | -12% | -2% | 24% | 45µM* | -41%[59 µM]
COc1ccc(C(=O)n2nc(-c3ccco3)nc2N)cc1OC | · | -21% | -21% | 20% | -2% | ?
COc1cccc2sc(NN)nc12 | · | ? | · | ? | 50µM* | 32µM*
Cc1cc2c(s1)c1cnn(Cc3cccc(C(F)(F)F)c3)c(=O)c1n2C | · | -28% | · | · | · | ·
Brc1ccccc1C1CC(c2ccccc2)=Nc2ccccc2N1 (stereo unspecified) | -10% | 40µM* | ? | -24% | -23% | ?
SMILES | L3MBTL1 inh | JMJD2A Tudor | BAZ2B block | HP1b binding inh | Sfp inh | G9a inh
O=C(NNC(=S)Nc1ccccc1Cl)c1ccccc1 | · | -16% | 2% | 10% | 1% | ·
O=C(Nc1cccc2ccccc12)N1CC=C(c2ccccc2)CC1 | · | -17% | 1% | 16% | -2% | 45µM*
COc1cccc(CNC(=O)CSCc2cnn(-c3ccccc3)c2-n2cccc2)c1 | · | -26% | ? | 12% | -4% | -34%[59 µM]
O=S(=O)(NCc1ccccc1Cl)c1ccc(-c2cnc(C3CC3)o2)cc1 | · | -33% | -26% | 10% | · | -6%[59 µM]
COc1ccc(NC(=O)CCCS(=O)(=O)c2nc(-c3ccc(OC)c(OC)c3)cc(C(F)(F)F)n2)cc1OC | · | -14% | -4% | 37% | · | 16µM*
O=C(COC(=O)c1cc(S(=O)(=O)N2CCOCC2)ccc1F)Nc1ccc(Cl)cn1 | -8% | -21% | -19% | 49% | · | ?
CCOC(=O)N1CCN(CCC(=O)c2ccc(OC)cc2)CC1 | · | -15% | 13% | 45% | -2% | 10µM*
Cc1noc(/C=C/c2cccnc2)c1[N+](=O)[O-] | · | -10% | -23% | 26% | 3% | 45µM*
CC(C)CC(=O)Nc1ccc(Oc2ccc3c(c2)C(=O)NC3=O)cc1 | -2% | -4% | 10% | 36% | -2% | 14%
COc1ccc(C(OCCN2CCC[C@@H](C(=O)O)C2)(c2ccc(OC)cc2)c2ccc(OC)cc2)cc1 | · | · | · | · | 10% | ·
Cc1ccc(CN(C)C(=O)C2CCCN2C(=O)c2cccs2)o1 (stereo unspecified) | -6% | -20% | -23% | -3% | 35µM* | 45µM*
CC(C)OCCCNC(=O)C(NS(=O)(=O)c1ccc2c(c1)c(=O)n(C)c(=O)n2C)c1ccccc1 (stereo unspecified) | 4% | · | -4% | · | 1% | 14µM*
Cc1ccc2nc(-c3ccccc3)c(CC(=O)O)c(C(=O)O)c2c1 | -7% | -9% | ? | 21% | 10% | 45µM*
O=C1CCC=C1[C@@H](O)CCc1ccccc1 | · | · | · | · | 3% | ·
COc1ccc(-c2nc(N)n(C(=O)c3cccs3)n2)cc1 | · | 89µM* | -9% | 12% | -1% | -3%[59 µM]
C=CC[n+]1c(C)csc1Nc1ccc(C)cc1 | -28% | ? | 32µM* | ? | 26% | 50µM*
CCOc1ccc(/C=C2\SC(=S)N(Nc3ccccc3)C2=O)cc1OC | -6% | ? | ? | -19% | ? | 7.1µM*
COc1cccc(N2CCN(C(=O)c3cc(-c4ccc(F)cc4)[nH]c3C)CC2)c1 | · | ? | -36% | ? | -8% | ?
O=C(COC(=O)c1cc(-c2ccccc2)nc2ccccc12)c1ccc(Br)cc1 | · | 5% | 12% | 37% | · | 28%[59 µM]
N[C@@H](C(=O)O)[C@H](CC(=O)O)c1ccc(Cl)cc1 | · | · | · | · | 17% | ·
COc1ccc(N2CCN(c3ccnc4cc(Cl)ccc34)CC2)cc1 | · | 35µM* | 40µM* | 40µM* | 56µM* | 32µM*
CCOc1ccc(N2CC(NC(=O)c3cc4ccccc4o3)CC2=O)cc1 (stereo unspecified) | · | -10% | -10% | 53% | · | 2%[59 µM]
Cc1ccc(NC(=O)CSCC(=O)N(C)CC(=O)Nc2ccccc2C(F)(F)F)cc1 | 13% | -14% | 6% | 20% | · | 50µM*
